Laboratory results published in PubChem BioAssay.
Activity calls are given as the source filed them.

Columns and labels:
[1] = system: Human papillomavirus type 1a protein E7 (residues 44-93); test: HPV1a E7 fragment binders on microarrays, primary screen, biochemical, small-molecule microarray, residues 44-93, 635 nm fluorescence (AID 1108); details: small-molecule microarray binding, fluorescence 635 nm; higher = more signal;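 also: E7 fragment applied at 1 µg/mL in TBST for 1 h at 4 C; score combines spot fluorescence with its signal to noise ratio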
[2] = modulators of HCV replicon luciferase signal, primary screen, HCV replication inhibitor project, Huh7 cells, luciferase reporter (AID 1109); details: 48 h, higher = more signal;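 also: huh7 hepatoma cells harbouring a luciferase neomycin HCV replicon reporter; luciferase luminescence as measure of HCV replicon replication; test concentration not given here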
[3] = target: Left-right determination factor 2 (Homo sapiens) (UniProt O00292); test: LEFTY2 binders on small-molecule microarrays, primary screen, biochemical, small-molecule microarray, 635 nm fluorescence scan (AID 1110); details: LEFTY2 binding, higher = more signal
Chain of Left-right determination factor 2 (Homo sapiens) (O00292 whole entry, looked up): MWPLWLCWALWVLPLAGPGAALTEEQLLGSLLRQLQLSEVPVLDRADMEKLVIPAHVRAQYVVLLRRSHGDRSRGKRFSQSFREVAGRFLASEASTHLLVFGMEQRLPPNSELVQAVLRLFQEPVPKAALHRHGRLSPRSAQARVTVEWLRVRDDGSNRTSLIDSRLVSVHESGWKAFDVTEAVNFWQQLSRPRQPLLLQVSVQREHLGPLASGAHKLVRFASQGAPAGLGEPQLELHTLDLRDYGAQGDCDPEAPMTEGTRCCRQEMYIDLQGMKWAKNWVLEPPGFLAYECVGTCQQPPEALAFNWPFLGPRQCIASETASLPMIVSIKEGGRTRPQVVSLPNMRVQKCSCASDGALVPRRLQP

[4] = target: Calmodulin-1 (Homo sapiens) (UniProt P0DP23); test: CALM1 binders on microarrays, EGTA buffer, profiling panel, biochemical, small-molecule microarray, Cy5-labelled CALM1 (AID 1111); details: Cy5-CALM1 binding fluorescence, higher = more signal;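 also: labelled calmodulin applied in Tris saline Tween buffer holding calcium plus EGTA and DTT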
[5] = target: Calmodulin-1 (Homo sapiens) (UniProt P0DP23); test: calcium-bound CALM1 binders on microarrays, profiling panel, artefact control for SMM control-protein annotation, biochemical, small-molecule microarray, Cy5-labelled CALM1, plus calcium (AID 1112); details: Cy5-CALM1 binding fluorescence, higher = more signal;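 also: score merges spot fluorescence with signal to noise from triplicate slides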
[6] = small-molecule microarray binders of probe aWnt5a, primary screen, biochemical, biotinylated probe, 635/667 nm fluorescence (AID 1113); details: higher = more signal;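 also: score merges 667 nm fluorescence intensity with signal-to-noise per printed feature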
[7] = small-molecule microarray binders of probe aShh, primary screen, biochemical, biotinylated probe, 635/667 nm fluorescence (AID 1114); details: higher = more signal;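 also: probe is biotin-labelled aShh protein from a stem cell growth factor screen; measures binding of labelled protein to compounds printed on the slide; score merges feature fluorescence at 667 nm with signal-to-noise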
[8] = small-molecule microarray binders of probe aNog, primary screen, biochemical, biotinylated probe, 635/667 nm fluorescence (AID 1115); details: higher = more signal;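 also: probe is biotinylated aNog protein used at 0.15 µg/mL for 1 h at 4 C; z-score combines 667 nm fluorescence of each spot with its signal to noise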
[9] = target: Torsin-1A-interacting protein 1 (Homo sapiens) (UniProt Q5JTV8); test: LAP1 binders from COS7 cell lysate, primary screen, small-molecule microarray, 635/667 nm fluorescence (AID 1116); details: COS7-hLAP1 lysate binding, 635 nm fluorescence, higher = more signal
Chain of Torsin-1A-interacting protein 1 (Homo sapiens) (Q5JTV8 whole entry, looked up): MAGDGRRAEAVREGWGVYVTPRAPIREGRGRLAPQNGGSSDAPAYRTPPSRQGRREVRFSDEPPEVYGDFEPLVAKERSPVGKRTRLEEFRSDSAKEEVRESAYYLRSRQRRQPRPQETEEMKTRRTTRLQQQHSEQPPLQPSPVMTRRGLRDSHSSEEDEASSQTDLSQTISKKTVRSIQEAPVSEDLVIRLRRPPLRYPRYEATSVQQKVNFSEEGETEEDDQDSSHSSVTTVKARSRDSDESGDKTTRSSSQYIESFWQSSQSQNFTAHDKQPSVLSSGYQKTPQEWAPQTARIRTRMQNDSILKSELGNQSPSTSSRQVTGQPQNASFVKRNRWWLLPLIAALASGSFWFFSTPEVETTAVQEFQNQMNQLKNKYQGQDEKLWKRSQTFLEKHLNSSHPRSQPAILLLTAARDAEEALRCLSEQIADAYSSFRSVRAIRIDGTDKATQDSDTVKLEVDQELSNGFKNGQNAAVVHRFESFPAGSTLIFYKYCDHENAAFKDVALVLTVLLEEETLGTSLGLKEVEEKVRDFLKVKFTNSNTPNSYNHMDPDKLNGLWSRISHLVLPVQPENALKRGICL

[10] = target: Alpha-bungarotoxin (Bungarus multicinctus) (UniProt P60615); test: alpha-bungarotoxin binders on microarray, profiling panel, artefact control for SMM control protein annotation, biochemical, small-molecule microarray, Alexa647 label, 635/667 nm fluorescence (AID 1117); details: alpha-BTX-A647 binding fluorescence, higher = more signal
Chain of Alpha-bungarotoxin (Bungarus multicinctus) (P60615 whole entry, looked up): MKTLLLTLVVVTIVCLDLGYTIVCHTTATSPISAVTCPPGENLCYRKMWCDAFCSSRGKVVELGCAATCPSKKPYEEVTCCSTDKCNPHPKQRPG

Albumin (Bos taurus) = Albumin (Bos taurus) (UniProt P02769); test: bovine serum albumin binders on microarray, profiling panel, artefact control for SMM control protein annotation, biochemical, small-molecule microarray, Alexa647 label, 635/667 nm fluorescence (AID 1118); details: BSA-A647 binding, fluorescence 635 nm, higher = more signal;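 also: score merges 667 nm emission intensity and signal-to-noise per printed compound spot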
Chain of Albumin (Bos taurus) (P02769 whole entry, looked up): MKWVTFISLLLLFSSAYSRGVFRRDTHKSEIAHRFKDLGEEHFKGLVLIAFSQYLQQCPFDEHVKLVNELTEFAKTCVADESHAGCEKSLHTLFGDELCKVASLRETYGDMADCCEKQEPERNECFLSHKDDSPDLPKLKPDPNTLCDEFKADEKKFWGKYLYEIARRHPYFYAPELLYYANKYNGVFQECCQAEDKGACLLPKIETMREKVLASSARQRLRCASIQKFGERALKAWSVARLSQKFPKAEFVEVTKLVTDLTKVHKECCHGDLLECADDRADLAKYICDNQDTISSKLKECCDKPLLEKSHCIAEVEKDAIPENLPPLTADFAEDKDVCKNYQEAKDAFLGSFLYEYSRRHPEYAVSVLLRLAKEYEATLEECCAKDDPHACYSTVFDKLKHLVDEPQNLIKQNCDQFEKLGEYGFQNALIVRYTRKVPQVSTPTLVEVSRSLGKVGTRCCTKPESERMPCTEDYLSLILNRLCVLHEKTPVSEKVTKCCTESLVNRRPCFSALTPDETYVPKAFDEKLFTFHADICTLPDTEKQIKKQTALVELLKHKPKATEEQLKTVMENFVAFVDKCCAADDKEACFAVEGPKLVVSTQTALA

[11] = small-molecule microarray binders of probe aXIP, primary screen, biochemical, NeuroSMM set, 635/667 nm fluorescence (AID 1119); details: higher = more signal, called active from +8 up or from −8 down;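 also: probe is the protein aXip251-270 applied at 1 µg/mL to compound-printed slides; binding of probe to printed compounds measured as 667 nm fluorescence plus signal to noise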
[12] = small-molecule binders of probe aNOTCH3, primary screen, biochemical, small-molecule microarray, 635/667 nm fluorescence (AID 1120); details: higher = more signal;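 also: probe is a biotin-tagged antibody raised against NOTCH3 rather than NOTCH3 protein; score merges spot fluorescence near 667 nm with spot signal to noise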
[13] = small-molecule binders of probe aNOTCH2, primary screen, biochemical, small-molecule microarray, 635/667 nm fluorescence (AID 1121); details: higher = more signal;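 also: score merges feature fluorescence read at 667 nm with its signal to noise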
[14] = target: Carbonic anhydrase 2 (Homo sapiens) (UniProt P00918); test: CAII small-molecule binders, profiling panel, biochemical, small-molecule microarray, Alexa647-labelled CAII (AID 1122); details: CAII-A647 binding fluorescence, higher = more signal
[15] = COS7 lysate on small-molecule microarray, probe aHis, 635 nm (AID 1123); details: COS7 cell lysate, fluorescence, higher = more signal;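 also: z-score combines 667nm fluorescence intensity with signal-to-noise per printed compound spot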
[16] = compound binding in COS7 lysate, probe aLAP1, primary screen, cell lysate, small-molecule microarray (AID 1124); details: probe aLAP1, fluorescence, higher = more signal;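 also: lysate comes from COS7 cells expressing LAP1 and is applied at 0.3 µg/mL; score merges spot fluorescence near 667 nm with signal-to-noise over triplicate slides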
Sam68 (KHDRBS1) = test: Sam68 small-molecule binders, primary screen, biochemical, small-molecule microarray, 635 nm fluorescence (AID 1125); details: small-molecule microarray binding, higher = more signal;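 also: score merges 667 nm channel intensity with signal to noise over triplicate slides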
[17] = system: Chordin-like protein 2 (CHRDL2); test: CHRDL2 small-molecule binders, primary screen, biochemical, small-molecule microarray, 635 nm fluorescence (AID 1126); details: small-molecule microarray binding, fluorescence 635 nm; higher = more signal;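 also: printed compound slides probed with Chrdl2 protein at 4 µg/mL for 1 h at 4 C; score merges 667 nm emission intensity with signal to noise over three replicate slides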
[18] = target: Concanavalin-A (Canavalia ensiformis) (UniProt P02866); test: ConA small-molecule binders, primary screen, artefact control for SMM control protein annotation, biochemical, small-molecule microarray, Alexa647 label, 635 nm (AID 1127); details: ConA-A647 binding fluorescence, higher = more signal;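 also: z combines 667 nm emission intensity with signal-to-noise across three replicate slides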
Chain of Concanavalin-A (Canavalia ensiformis) (P02866 whole entry, looked up): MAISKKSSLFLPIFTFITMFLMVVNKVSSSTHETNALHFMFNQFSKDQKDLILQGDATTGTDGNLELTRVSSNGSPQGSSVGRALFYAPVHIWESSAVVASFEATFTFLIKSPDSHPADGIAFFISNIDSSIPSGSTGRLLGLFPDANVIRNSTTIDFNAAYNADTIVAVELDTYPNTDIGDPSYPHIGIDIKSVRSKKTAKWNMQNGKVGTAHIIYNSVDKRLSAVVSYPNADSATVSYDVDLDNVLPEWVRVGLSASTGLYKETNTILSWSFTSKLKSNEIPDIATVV

Row | Compound | composite z-score [1] | z-score [2] | composite z-score [3] | composite z-score [4] | composite z-score [5] | composite z-score [6] | composite z-score [7] | composite z-score [8] | composite z-score [9] | composite z-score [10] | composite z-score (Albumin (Bos taurus)) | composite Z-score [11] | composite z-score [12] | composite z-score [13] | composite z-score [14] | composite z-score [15] | composite z-score [16] | composite z-score (Sam68 (KHDRBS1)) | composite z-score [17] | composite z-score [18]
1 | CC(C)NC(=O)[C@@H]1c2ccccc2C(=O)N(Cc2ccc(OC(F)(F)F)cc2)[C@H]1c1ccc(CO)cc1 | 0.973 | -0.779 | 0.39 | 0.1 | -0.126 | 0.265 | 0.637 | -0.486 | 0.673 | 0.589 | -0.215 | -0.194 (inactive) | 0.503 | 0.321 | 0.268 | 1.35 | 0.651 | 1.3 | 0.215 | 0.882
2 | CCOc1cc(C(O)C2C=CC3C(=O)N(c4ccccc4)C(=O)C3N2Nc2ccccc2F)ccc1O (stereo not given) | 0.357 | -0.299 | -0.325 | 0.182 | 0.479 | 0.302 | 0.536 | 1.71 | -0.321 | 0.762 | 0.799 | -0.209 (inactive) | 0.533 | 0.433 | 0.826 | 2.75 | 0.0411 | 0.339 | 0.0988 | 0.666
3 | CC(C)NC(=O)[C@@]1(c2ccc([N+](=O)[O-])cc2)CC(=O)N(CC23CC4CC(CC(C4)C2)C3)[C@@H]1c1ccc(CO)cc1 | 0.939 | -2.7 | 1.03 | 1.03 | -0.0022 | 0.289 | 0.321 | 1.85 | 1.52 | 1.37 | 0.0436 | 0.655 (inactive) | 1.07 | 0.427 | 0.195 | 2.79 | 0.885 | 1.29 | 1.21 | 1.12
4 | COc1ccc(C(=O)Nc2ccc3c(c2)[C@@]2(O[C@H](CCO)[C@@H]([Si](C)(C)c4ccc(OC)cc4)[C@@H]2C)C(=O)N3Cc2ccccc2)cc1 | 1.28 | -5.23 | 0.219 | 0.397 | 0.238 | -0.0599 | -0.0782 | 0.56 | 0.518 | 0.399 | -0.351 | 0.004 (inactive) | -0.0647 | -0.0357 | 0.124 | 0.88 | 0.556 | 0.973 | 0.268 | 0.637
5 | C=C(CCCC)/C(=C/C[C@H](OC(=O)c1ccncc1)c1ccccc1OCCO)c1cc(C(=O)OC)ccc1OC | 1.22 | -2.89 | -0.015 | -0.0646 | -0.636 | -0.0331 | 0.0684 | -0.305 | 0.869 | -0.056 | -0.172 | -0.0743 (inactive) | -0.0362 | -0.145 | 0.63 | 1.2 | 0.127 | 1.05 | 0.647 | 0.749
